Test results as given in PubChem BioAssay.
The source made the active and inactive calls. Unless noted, the rule behind the calls is not given here.

Tests used:
[1] = tested on: Wnt5a (protein binding on small-molecule microarray); experiment: small molecules binding Wnt5a protein – biophysical, small-molecule microarray, 635/667 nm fluorescence, primary screen (AID 1142); details: 635 nm fluorescence, higher = more signal;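 note: fluorescence read at 667 nm with signal to noise per printed feature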
[2] = ATP-based viability of Huh7 replicon cells – cell-based, CellTiter-Glo luminescence, basal, 48 h, cytotoxicity control for HCV replication inhibitor project, primary screen (AID 1143); details: higher = more signal, called active from +8 up or from −8 down;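 note: Huh7 hepatoma cells carrying a hepatitis C replication reporter with no stimulus; test concentration not given here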
[3] = Pseudomonas biofilm growth suppression – PAO1 strain, BacTiter-Glo luminescence, LB-PBS, primary screen (AID 1144); details: P. aeruginosa PAO1 biofilm, 12 h, higher = more signal
[4] = basal CRE-LacZ reporter activity in PC12 – cell-based, unstimulated, primary screen (AID 1145); details: no forskolin, luminescence, 4.5 h, higher = more signal, called active from +8 up or from −8 down
[5] = forskolin-driven CRE-LacZ activity in PC12 – cell-based, CRE-LacZ reporter, forskolin-stimulated, primary screen (AID 1146); details: luminescence, 4.5 h, higher = more signal, called active from +8 up or from −8 down;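 note: PC12 cells with 6xCRE LacZ reporter stimulated by forskolin 10 µM; beta-galactosidase reporter signal reflecting CREB driven transcription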
[6] = molecular target: Streptavidin (Streptomyces avidinii) (UniProt P22629); experiment: compounds binding control protein streptavidin – biophysical, small-molecule microarray, 635/667 nm fluorescence, artefact control for SMM compound annotation, primary screen (AID 1147); details: higher = more signal;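 note: signal reflects streptavidin binding to arrayed compounds as a control protein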
Streptavidin (Streptomyces avidinii), sequence (P22629 whole entry, looked up): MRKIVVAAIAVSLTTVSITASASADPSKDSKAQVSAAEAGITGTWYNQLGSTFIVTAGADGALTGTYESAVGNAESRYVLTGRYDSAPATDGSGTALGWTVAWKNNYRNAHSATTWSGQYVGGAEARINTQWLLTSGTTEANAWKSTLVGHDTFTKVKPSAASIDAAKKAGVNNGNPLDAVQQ

[7] = probe aInhba binding on compound microarray – biochemical, small-molecule microarray, 635/667 nm fluorescence, primary screen (AID 1148); details: higher = more signal;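 note: score merges 667nm spot fluorescence with signal-to-noise for antibody binding to printed compounds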
Torsin-1A (Homo sapiens) [8] = molecular target: Torsin-1A (Homo sapiens) (UniProt O14656); experiment: TOR1A wild-type binding on microarray – cell lysate, small-molecule microarray, lysate, 635/667 nm, primary screen (AID 1149); details: COS7 hTOR1A-WT lysate, 635 nm fluorescence, higher = more signal
Torsin-1A (Homo sapiens), sequence (O14656 whole entry, looked up): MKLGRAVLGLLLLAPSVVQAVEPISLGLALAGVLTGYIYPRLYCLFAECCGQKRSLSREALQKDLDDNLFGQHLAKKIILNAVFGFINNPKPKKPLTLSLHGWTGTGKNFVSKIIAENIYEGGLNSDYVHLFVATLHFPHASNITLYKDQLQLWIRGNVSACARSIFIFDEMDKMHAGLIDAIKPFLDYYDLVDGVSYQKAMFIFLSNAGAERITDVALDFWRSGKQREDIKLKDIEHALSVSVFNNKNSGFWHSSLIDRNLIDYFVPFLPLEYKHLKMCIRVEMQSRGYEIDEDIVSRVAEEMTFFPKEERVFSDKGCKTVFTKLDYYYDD

Torsin-1A (Homo sapiens) [9] = molecular target: Torsin-1A (Homo sapiens) (UniProt O14656); experiment: torsin A mutant lysate binding on microarrays – cell lysate, small-molecule microarray, COS7 lysate, 635/667 nm fluorescence, primary screen (AID 1150); details: COS7 hTOR1A mutant lysate, 635 nm fluorescence, higher = more signal;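 note: score pools 667 nm emission and signal to noise measuring lysate protein binding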
[10] = tested on: Sonic hedgehog protein (Shh); experiment: Sonic hedgehog microarray binding compounds – biochemical, small-molecule microarray, 635/667 nm fluorescence, primary screen (AID 1151); details: 635 nm fluorescence, higher = more signal;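 note: Shh protein binding to compounds spotted on small-molecule microarray slides; score combines spot fluorescence intensity with signal-to-noise across triplicate slides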

SMILES | composite z-score [1] | z-score [2] | z-score [3] | z-score [4] | z-score [5] | composite z-score [6] | composite z-score [7] | composite z-score (Torsin-1A (Homo sapiens) [8]) | composite z-score (Torsin-1A (Homo sapiens) [9]) | composite z-score [10]
Cn1c(=O)n2n(c1=O)[C@H]1[C@H](O)[C@@H]3O[C@@H]3C(=NOCc3ccccc3)[C@H]1CC2 | -0.279 | 0.637 (inactive) | -0.53 (inactive) | -0.0211 (inactive) | 0.383 (inactive) | -0.178 | -0.183 | -0.223 | 0.0523 | 0.378
O=C1[C@H]2[C@H]3[C@H](O)[C@H](O)CC(=NOC[C@@H](O)COCc4ccco4)[C@H]3CC[C@H]2C(=O)N1c1ccc(F)cc1F | -0.459 | -2.57 (inactive) | -1.34 (inactive) | 0.699 (inactive) | -0.455 (inactive) | -1.07 | -0.103 | 2.05 | 1.84 | 0.717
Cc1ccc(S(=O)(=O)N[C@H]2COC(=O)CC=C[C@@H](C)COC(=O)CC=C[C@@H]2C)cc1 | -0.0032 | 0.319 (inactive) | -0.748 (inactive) | -0.0223 (inactive) | 0.113 (inactive) | 0.407 | -0.0645 | 0.346 | -0.534 | 1.92
O=C1[C@H]2[C@H]3[C@H](O)[C@H](O)CC(=NOCc4ccccc4)[C@@H]3CC[C@H]2C(=O)N1C[C@@H]1CCCO1 | 0.0388 | 0.379 (inactive) | -0.614 (inactive) | -0.115 (inactive) | 0.105 (inactive) | 0.632 | -0.157 | 0.304 | 0.198 | 0.317
COc1ccc(O[C@@H]2[C@H](O)CO[C@@H]2C=Cc2ccccc2)cc1 | 0.059 | -2.79 (inactive) | -0.828 (inactive) | -0.613 (inactive) | -0.736 (inactive) | -0.0696 | -0.128 | -0.071 | 0.55 | 0.503
C[C@H]1COC(=O)[C@@H]2CCCN2C(=O)[C@@H](C)COC(=O)[C@H](Cc2ccccc2)NC1=O | 0.0398 | 0.257 (inactive) | -0.0355 (inactive) | -0.468 (inactive) | 0.574 (inactive) | 0.0706 | -0.045 | 0.146 | 0.0507 | 0.515
CC[C@@H](c1ccccc1)n1c(=O)n2n(c1=O)[C@H]1[C@H](O)[C@@H]3O[C@@H]3C(=NOC[C@@H](O)COCc3ccco3)[C@H]1CC2 | 0.112 | 0.456 (inactive) | 0.232 (inactive) | 0.704 (inactive) | 0.427 (inactive) | -0.715 | -0.257 | -0.354 | -0.517 | 1.07
C#CCCCON=C1[C@H]2CCn3c(=O)n(C)c(=O)n3[C@H]2[C@H](O)[C@@H]2O[C@H]12 | 0.119 | 0.119 (inactive) | 0.806 (inactive) | 0.523 (inactive) | -0.149 (inactive) | 0.38 | 0.0471 | 0.326 | 0.693 | 0.837
O=c1n(Cc2cc3c(cc2Cl)OCO3)c(=O)n2n1CC[C@@H]1C(=NOC[C@@H](O)COCc3ccco3)[C@H]3O[C@H]3[C@@H](O)[C@@H]12 | 0.127 | 0.376 (inactive) | -1.11 (inactive) | 0.975 (inactive) | 0.819 (inactive) | 1.02 | 0.0084 | 0.365 | 0.156 | 0.344
